Compound activity deposited in PubChem BioAssay by National Center for Advancing Translational Sciences (NCATS).
KB-V1 cytotox: qHTS assay for MDR1-selective chemotherapeutics: Primary screen using the drug-selected MDR subline cells KB-V1; Potency, µM (series often up to 46.1 µM), actives largely listed as cytotoxic; 400,000 tested, 3.4% active; KB-V1 MDR cells viability, CellTiter-Glo, 72 h; AID 1347076, 2019; note: % is set by controls: 0 for no effect and ±100 for the full control effect; nearly all actives have a fitted effect of over 60% in size
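Compound-treated KB-V1 multidrug-resistant cells, 72 h, 37 degrees C; viability by CellTiter-Glo. Fitted qHTS curves give the values.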
KB-3-1 tox: qHTS assay for MDR1-selective chemotherapeutics: Primary screen using the parental adenocarcinoma cell KB-3-1; KB-3-1 viability, CellTiter-Glo ATP luminescence, 72 h; Potency, µM (top dose mostly 46.1 µM), actives largely listed as cytotoxic; 400,000 tested, 1.4% active; AID 1347075, 2019; note: % is set by controls: 0 for no effect and ±100 for the full control effect; nearly all actives have a fitted effect of over 60% in size
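Luminescent ATP read-out (CellTiter-Glo) measures survival of drug-naive KB-3-1 cells after 72 h compound exposure at 37 °C. Titration series was screened from lowest to highest concentration, with DMSO vehicle plates as background controls.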
SW480 rerep: A quantitative high throughput screen for small molecules that induce DNA re-replication in SW480 colon adenocarcinoma cells | SW480 DNA re-replication, Hoechst DNA content imaging, 48 h | Potency, µM (top dose mostly 46.1 µM), inactives show top-dose re-replication activation, actives largely listed as activators | 340,000 tested, 1.8% active; note: % of control where 0% means no effect; nearly all actives have a fitted effect of over 55% in size
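Image-based DNA-content assay: after two days of treatment, nuclei were labelled with the DNA dye Hoechst and imaged, and hits were compounds raising the count of nuclei showing high fluorescence intensity.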
HT1080-NT tox: qHTS for induction of synthetic lethality in tumor cells producing 2HG: qHTS for the HT-1080-NT fibrosarcoma cell line; HT-1080-NT fibrosarcoma viability, CellTiter-Glo ATP luminescence, 48 h; Potency, µM (titrated, usually from 46.1 µM), without a hit: at the top dose activity, negative = less viability, most hits filed as cytotoxic; 360,000 tested, 1.6% active;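 note: NT is the 2HG producing partner of a matched IDH1 knockdown line; 0% = DMSO-treated cells and -100% = media-only wells without cells; nearly all actives have a fitted effect of over 55% in size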
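HT-1080-NT; 750 cells/well; 5% FBS RPMI; 48 h compound, 37 degrees C; CellTiter-Glo luminescence; curve fitting and curve-class assignment.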
MCF10A rereplic: A quantitative high throughput screen for small molecules that induce DNA re-replication in MCF 10a normal breast cells; 350,000 tested, 2.9% active; Potency, µM (top dose mostly 46.1 µM), without a hit: at the highest dose activity, positive = re-replication, hits mostly activators; MCF 10A DNA re-replication, Hoechst nuclear intensity, 48 h; note: % of control where 0% means no effect; nearly all actives have a fitted effect of over 50% in size
HT1080 IDH1KD tx: qHTS for induction of synthetic lethality in tumor cells producing 2HG: qHTS for the HT-1080-IDH1KD cell line. HT-1080 IDH1 knockdown viability, ATP luminescence, 48 h. 360,000 tested, 2% active. Potency, µM (top dose mostly 46.1 µM), without a hit: at the highest dose activity, negative = toxicity, most hits filed as cytotoxic. AID 686971, 2013;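 note: 0% = DMSO wells and -100% = cell-free medium wells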
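Assay cells: HT-1080 with IDH1 knockdown, 750 per well, RPMI/5% FBS. Exposure: 48 h at 37 °C following 2 h pre-incubation. Read: CellTiter-Glo luminescence; fitted concentration-response, curve class assigned.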
* = called active by the depositor; i = inactive; ? = inconclusive; · = no result shown; [ ] = remark or other dose. Hits are enriched below; roughly 7.9% of the tested compounds scored in any of these assays. Calls come from the whole dose curve; as a rule, active = well fitted curve in the direction sought with a large enough effect; inconclusive = small, poorly fitted or top-dose-only effect, or another doubt; inactive = no such curve, though single readings can be large; an effect the other way counts as inactive or inconclusive. Potency is the fitted concentration of half-maximal effect.

SMILES	KB-V1 cytotox	KB-3-1 tox	SW480 rerep	HT1080-NT tox	MCF10A rereplic	HT1080 IDH1KD tx
COc1ccc(NS(=O)(=O)c2ccc3c(c2)C(C(C)C)C(=O)N3)cc1 (configuration not stated)	i	i	·	·	·	·
CCc1ccccc1NC(=O)CCc1nc(-c2ccc(C)cc2)no1	i	i	-3.1%	-13.1%	10.2%	-14.2%
CCCNC(=O)NNC(=O)c1cc(-c2ccc3c(c2)OCO3)nc2ccccc12	i	i	?	1.3%	-3.8%	7.7%
Nc1c(C(=O)N2CCOCC2)sc2nc(N3CCOCC3)c3c(c12)CCCC3	i	i	-10.9%	8.6%	15.1%	-1.0%
COc1cc2ccccc2cc1C(=O)Nc1ccccc1N1CCN(S(C)(=O)=O)CC1	4.11µM*	i	-4.3%	2.9%	1.4%	-12.7%
Oc1ccc(-c2cc(-c3ccc(O)cc3)nc(-c3ccccc3)n2)cc1	i	i	?	11.6µM*	?	?
COc1ccc(-c2c(C)nn3c(N4CCCCCC4)cc(C)nc23)cc1OC	?	18.4µM*	2.3%	?	?	?
COc1ccccc1NC(=S)N/N=C/c1ccc(O)cc1	20.6µM*	?	0.7%	-15.5%	16.8%	-9.3%
CCc1ccc(NC(=O)CSc2nc(C)c(C(=O)Nc3ccc(Cl)cc3)c(-c3ccc(OC)cc3)c2C#N)cc1	i	i	·	·	·	·
Cc1cc(NC(=O)c2cc([N+](=O)[O-])ccc2Cl)no1	?	i	?	?	?	?
COc1ccc(-n2cccc2C=O)cc1	?	i	-3.6%	8.8%	-5.3%	6.9%
O=C(Nc1ccc(Cl)c(S(=O)(=O)N2CCOCC2)c1)C1CCCC1	i	i	-2.5%	2.3%	-2.5%	0.0%
O=C(c1cc2nc(-c3ccc(F)cc3)cc(C(F)(F)F)n2n1)N1CCCCC1c1cccnc1 (configuration not stated)	?	3.26µM*	?	?	?	18.4µM*
CC1CCCCN1S(=O)(=O)c1ccc(NC(=O)c2cccs2)cc1 (configuration not stated)	?	i	20.5%	?	20.6µM*	-0.6%
COc1ccc(CNC(=O)C(=O)NCC(c2cccnc2)N2CCN(c3ccccc3)CC2)cc1 (configuration not stated)	i	?	·	·	·	·
COCCCNC(=O)c1c(N)n(-c2cccc(S(N)(=O)=O)c2)c2nc3ccccc3nc12	i	i	20.6µM*	-20.5%	18.4µM*	-11.9%
Cc1cc(N/N=C/c2ccc(F)cc2)nc(NCc2ccccc2)n1	?	?	-1.1%	18.4µM*	?	16.4µM*
CCOC(=O)c1ccc(N2C(=O)c3[nH]nc(-c4ccc(C)cc4)c3C2c2ccc(O)cc2)cc1 (configuration not stated)	i	?	·	·	·	·
N#Cc1sc2nc(N3CCCCC3)c3c(c2c1N)CCCC3	7.31µM*	?	-3.7%[9.22 µM]	?	?	?
COc1ccc(-c2cc(C(F)(F)F)n3nc(C(=O)Nc4c(C)n(C)n(-c5ccccc5)c4=O)cc3n2)cc1	i	?	20.3%	18.0%	18.4µM*	11.0%
COC(=O)c1sc2ccccc2c1-n1cccc1C(=O)C(=O)Nc1ccc(OC)cc1	8.2µM*	5.8µM*	-5.2%	-23.3%	28.3%	-10.0%[9.24 µM]
CCOc1cc(C(=S)N2CCOCC2)ccc1OC	i	i	1.0%	3.4%	13µM*	-8.7%
CC(C)CNC(=O)COC(=O)c1c2c(nc3ccccc13)/C(=C\c1cccs1)CC2	?	i	6.51µM*	-5.2%	?	?
NC(=O)c1ccc(NC(=O)COc2ccc([N+](=O)[O-])cc2Cl)cc1	i	i	-15.9%	-6.2%	4.3%	-0.8%
